# Bioassay records as filed in PubChem BioAssay.
# Cardio protect: myocardial damage modulation in H9c2 cells | actives 0.63% (n = 360,000) | H9c2 cardiomyocytes, H2O2 injury protection, ATPLite, 2 h | protection from H2O2 cell death, % at 20 µM | AID 588492;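 active = compounds giving at least 50% protection of heart cells from peroxide-induced death in the single-dose screen, raw or plate-pattern-corrected value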;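 note: 0% = DMSO wells with peroxide and 100% = DMSO wells without peroxide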
# PHOSPHO1 inh: blocks human PHOSPHO1 phosphatase activity; Q8TCT1; recombinant PHOSPHO1, absorbance phosphatase assay; inhibition, % at 13.3 µM; actives 1.1% (n = 290,000); AID 1565; in the data active = inhibition above about 60%
# Target sequence (Q8TCT1 whole entry, looked up): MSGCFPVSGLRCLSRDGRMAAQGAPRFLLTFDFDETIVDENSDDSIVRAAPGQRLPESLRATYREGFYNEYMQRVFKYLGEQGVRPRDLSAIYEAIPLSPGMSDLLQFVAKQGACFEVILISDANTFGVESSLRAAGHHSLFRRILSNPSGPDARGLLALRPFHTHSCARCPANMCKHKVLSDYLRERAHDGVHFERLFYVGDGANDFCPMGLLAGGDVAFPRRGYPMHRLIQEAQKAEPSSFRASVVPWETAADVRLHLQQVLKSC
# KCC2 mod: modulators of human KCC2 chloride dependent transport; B-score of Tl+ flux slope (higher = more flux/activation; lower = inhibition) at 10 µM; Q9H2X9; AID 1456; KCC2 cells, thallium flux FluoZin-2 fluorescence; actives 2.2% (n = 190,000);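 active = thallium flux slope and its plate-corrected score both differing from the plate sample mean at a set confidence after two filtering rounds, in either direction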;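 note: slope of fluorescence scaled to starting intensity during 10 to 20 s after thallium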
# Calb FLC: C. albicans growth modulation with fluconazole; C. albicans CaCi-2 (fluconazole-resistant clinical isolate) + fluconazole, Alamar Blue growth, 48 h; growth inhibition, % (test concentration not listed); actives 0.57% (n = 300,000); AID 1979;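 active = growth inhibition above about 58% in most replicates, limit read from the data, passing the limit was not always enough; inconclusive = exactly half the replicates above a set limit; inactive = most replicates below a set limit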;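 note: all wells also contain fluconazole at 8 µg/ml as a sub-toxic cotreatment; 0% = median of DMSO wells and 100% = median of geldanamycin control wells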
# Efflux pump inh: antifungal efflux pump inhibition, Nile Red retention. inhibition, % at 10 µM. actives 0.44% (n = 330,000). S. cerevisiae Candida pump triplex;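 active = plate passing quality check with inhibition over a set limit, or well fluorescence over plate mean plus 4 SD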;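 note: Nile Red retained in pooled yeast measured as flow cytometry median fluorescence; 0% = buffer negative control and 100% = Enniatin B positive control; higher means more Nile Red kept so more efflux inhibition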
# * = called active by the depositor; ? = inconclusive; / = no result given. This is a sample that favours compounds with a hit; in the whole collection about 3.3% have one here.
SMILES,Cardio protect,PHOSPHO1 inh,KCC2 mod,Calb FLC,Efflux pump inh
CCCOC(=O)CSC1=C(C#N)C(c2ccccc2OCC)C(C#N)C(=O)N1 (configuration not stated),7,75*,/,5,0
Cc1ccc(OCc2nnc(SCCN3CCOCC3)n2C)cc1,0,74*,-0.31,1,0
CSc1nc2ccc3nc(NC(=O)c4ccc(C)cc4)sc3c2s1,-11,2,1.2,1,0
Clc1ccc(-c2c[n+](Cc3ccc(Br)cc3)c3n2CCCCC3)cc1,-8,8,-0.97,106*,0
O=C(Nc1ccc(S(=O)(=O)N2CCCCC2)cc1)c1ccc(Cl)nc1,-11,/,/,/,0
COc1ccccc1NC(=O)NCC1CC1(Cl)Cl (configuration not stated),1,-10,/,16,0
CC#CCN(Cc1ccco1)C(=O)C1CCC(=O)N(CCc2cccc(F)c2)C1 (configuration not stated),-6,/,/,/,/
COc1ccc(-c2ccc3c(c2)S(=O)(=O)c2cccc(C(=O)N4CCN(c5ccccn5)CC4)c2C3=O)cc1OC,88*,/,/,/,/
S=c1[nH]nc(-c2ccco2)n1/N=C/c1cccs1,5,16,2.3,50,0
COc1cc(NC(=O)CCn2c(=S)[nH]c3ccccc3c2=O)cc(OC)c1OC,2,/,/,/,/
C#CCOc1nc(Nc2cccc([N+](=O)[O-])c2)nc(OCC#C)n1,56*,8,-1.6,9,1
O=C(NN=C1c2ccccc2-c2ccccc21)c1cccc(Br)c1,3,-9,60*,-2,0
CC(=O)Nc1ccc(C(=O)Nc2nc(-c3ccccn3)cs2)cc1,70*,-65,0.045,3,0
Oc1ccccc1N=Cc1c(O)ccc2oc3c(c12)CCCC3,7,6,-0.026,-12,0
CC(C)c1ccccc1NC(=O)COC(=O)c1c2c(nc3ccccc13)CCN(Cc1ccccc1)C2,66*,1,-1.2,20,0
CC(=O)c1ccc(-n2c(-c3cc(-c4ccsc4)n[nH]3)n[nH]c2=S)cc1,-1,65*,1.2,-3,0
CCc1nc2ccccc2c(C(=O)OCC(=O)C(C)(C)C)c1C,8,32,-1,11,1
Cc1cccc(OCC(=O)Nc2cccc(C(=O)Nc3ccccc3C(=O)O)c2)c1,5,-14,-4.8,26,0
Cc1cc(C(=O)Nc2nc(-c3ccccn3)cs2)ccc1[N+](=O)[O-],47,-98,2.8,110*,0
COC(=O)c1ccc(COc2ccc(/C=N/Nc3cccc(C(=O)O)c3)cc2)cc1,-3,68*,-0.008,4,1
O=C(/C=C/c1ccccc1Cl)NCc1ccccc1,-3,22,1.2,-3,0
O=C(NNC(=O)c1cc2ccccc2cc1O)c1cccs1,0,27,/,91*,0
O=C(COC(=O)C1=Cc2ccccc2OC1)NCc1ccc(F)cc1,-3,/,/,/,/
CSc1ccccc1C(=O)OCC(=O)NCCN1C(=O)CSC1=O,4,/,/,/,0
CC(C)=CCc1c(O)ccc2c1OC(c1ccc(O)c(O)c1)CC2=O (configuration not stated),54*,-8,-1.5,-17,0
SMILES,Cardio protect,PHOSPHO1 inh,KCC2 mod,Calb FLC,Efflux pump inh
COc1ccc(C(=O)NC(CC(C)C)C(=O)O)cc1OC (configuration not stated),7,15,-0.18,6,0
O=C(COc1cccnc1[N+](=O)[O-])N1CCc2ccccc21,1,16,-1.1,1,0
O=C(CSc1ncccc1-c1nc2ccccc2[nH]1)N1CCCCC1,3,89*,-0.024,8,0
C[C@@H]1CCCCO[C@H](CN(C)S(=O)(=O)c2cccs2)[C@@H](C)CN([C@H](C)CO)C(=O)c2cc(NC(=O)C3CCCCC3)ccc2O1,-6,/,/,/,/
CCn1c(SCC(=O)Nc2ccccc2N2CCCCC2)nc2c1c(=O)n(C)c(=O)n2C,62*,-3,-0.2,2,0
COCCCn1c(C)nc2c(c1=O)c1nc3ccccc3nc1n2CCc1ccccc1,58*,10,/,19,0
COc1cccc(NC(=O)c2csc3c2CCCC3)c1,-14,37,0.17,1,0
COc1cccc(COc2ccc3c(C)c(Cc4ccccc4)c(=O)oc3c2)c1,-6,/,/,0,0
COc1cc(/C=N/NC(=O)c2cc(-c3c(C)nn(-c4ccccc4)c3C)n[nH]2)ccc1O,51*,-7,-1.4,-10,0
FC(F)(F)c1cnc(NNC(=S)Nc2ccccc2Cl)c(Cl)c1,-24,1,29*,?,0
O=C(OCC(=O)c1ccc[nH]1)c1ccc(S(=O)(=O)C(F)F)cc1,10,/,/,/,/
Oc1ccc(-c2n[nH]c(=S)n2Cc2ccco2)cc1,8,100*,1.4,-1,0
COc1cccc(OCCNc2cc(N3CCOCC3)ccc2[N+](=O)[O-])c1,-3,-4,-0.27,39,0
Brc1ccccc1OCCCN1CCCCCC1,2,41,-1.7,-25,0
COc1cc(OC)cc(-n2c3nc4ccccc4nc3c3c(=O)n(CC4CCCO4)cnc32)c1 (configuration not stated),/,-33,/,6,1.1*
CC(C)c1ccc(NC(=O)C2C3C=CC4(O3)C2C(=O)N(CCCN2CCOCC2)C4C(=O)NC2CCCCC2)cc1 (configuration not stated),-4,23,/,4,0
O=C(O)CSc1c(Cl)c(=O)oc2ccc(Cl)cc12,1,/,/,/,/
Cc1nn(C)cc1/C=C/C(=O)c1ccccc1,-16,-1,-0.36,16,0
C[N+](C)(C)CCCN1C(=O)CCCC1=O,-2,9,/,3,0
O=C(N/C(=C\c1ccc(Cl)cc1)C(=O)N1CCOCC1)c1ccc([N+](=O)[O-])cc1,0,80*,0.34,7,0
CC(/C=C/c1cccc([N+](=O)[O-])c1)=N/NC(=O)c1cccnc1,39,0,0.61,1,-1
CC(=O)Nc1ccc(NC(=O)c2ccco2)cc1,-3,-12,-0.25,24,0
Clc1ccc(C2=Nn3c(nnc3-c3n[nH]c4c3CCC4)SC2)cc1,0,73*,1.6,-2,0
CC(=O)NCc1ccc(-c2csc(NC(=O)CCc3nc4ccccc4c(=O)[nH]3)n2)s1,90*,/,/,/,0
CCOC(=O)c1c(CN2CCCCC2)n(C)c2cc(Br)c(OC)cc12,9,64*,/,1,0
Cc1cc2nc(C)n(CCCN)c2cc1C,-3,60*,/,26,0
COCCNc1nc2nonc2nc1N1CCC(N(C)C)C1 (configuration not stated),-5,56,/,-5,0
